TIM10 inh: inhibits growth of TIM10 yeast strain; inhibition, % at 10 µM; S. cerevisiae TIM10 strain growth, BacTiter-Glo luminescence, 24 h; actives 1.4% (n = 330,000);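 active = inhibition of 40% or more at the single tested concentration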;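 also: wild-type TIM10 isogenic control strain grown at permissive 25 °C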
SKKanGAS inh: blocks kanamycin growth of S. pyogenes SKKanGAS strain; BacTiter-Glo, 6 h; inhibition, % at 7.5 µM; actives 1.3% (n = 300,000); AID 1662;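 active = mean replicate score, as percent of positive control median, at least 50; inconclusive = mean below 50 but one replicate at or above 50; inactive = mean and every replicate below 50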;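 also: strain carries kanamycin resistance gene driven by streptokinase promoter and grows in 40 µg/ml kanamycin; loss of luminescence reflects streptokinase promoter inhibition or plain growth inhibition; 0% = median of DMSO wells and 100% = positive control at its reference dose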
tim23-1 inh: tim23-1 yeast growth inhibition; S. cerevisiae tim23-1 growth, BacTiter-Glo luminescence, 24 h; inhibition, % at 20 µM; actives 1.3% (n = 330,000);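 active = growth inhibition of the mutant yeast at or above 50%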;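 also: temperature-sensitive mutant grown at 25 °C; plate controls were DMSO-treated mutant yeast for no effect and medium wells lacking yeast for full effect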
PfHsp90 yeast 2: growth inhibition of yeast expressing Plasmodium Hsp90; inhibition, % at 9.4 µM; S. cerevisiae expressing PfHsp90, BacTiter-Glo ATP, 48 h; yeast lacking PDR1 and PDR3 efflux regulators; actives 0.32% (n = 310,000);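 active = every replicate shows inhibition above about 80%, whatever the replicate mean, limit read from the data; inconclusive = mean inhibition reaches the set limit but some replicate falls short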;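 also: 0% = DMSO neutral controls and 100% = 20 µM radicicol positive controls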
tim10-1 inh: tim10-1 yeast growth inhibition; inhibition, % at 20 µM; actives 2.2% (n = 330,000); S. cerevisiae tim10-1 ts strain growth, BacTiter-Glo, 24 h;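 active = inhibition of at least 40%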;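 also: mutant grown at 25 °C; 0% = DMSO wells with yeast and 100% = wells holding no yeast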
TIM10 conf: TIM10 yeast growth inhibition, confirmed | shares compounds with TIM10 inh | S. cerevisiae tim10 strain growth, BacTiter-Glo luminescence, 24 h | inhibition, % at 10 µM | actives 63% (n = 4,600) | AID 463215;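 active = inhibition of yeast growth at or above a set limit in either of two replicates at 10 µM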;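 also: this counterscreen used the strain with wild-type TIM10; 0% = yeast with DMSO and 100% = medium wells lacking yeast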
An asterisk follows results filed as active; ? = inconclusive; nt = no result given. Rows were chosen to be rich in hits. Some 4.4% of all compounds tested hit in one or more screens of this group.

SMILES	TIM10 inh	SKKanGAS inh	tim23-1 inh	PfHsp90 yeast 2	tim10-1 inh	TIM10 conf
Cc1ccc2nc(Cl)c(CN(C(=O)c3cnccn3)C3CCCCC3)cc2c1	41*	0	39	15	39	28*
C[C@H](CO)N1C[C@H](C)[C@@H](CN(C)S(C)(=O)=O)Oc2ccc(NC(=O)Nc3ccc4c(c3)OCO4)cc2C1=O	7	nt	-3	21	5	nt
Cc1ccc(O)c(C(=O)C=Cc2ccccc2)c1	nt	nt	nt	-8	nt	nt
O=C(NCc1cn(-c2ccccc2)nc1-c1ccc(F)cc1)c1cccc([N+](=O)[O-])c1	41*	2	6	-4	33	21
Cc1ccccc1C(=O)Nc1scc(-c2ccc(Br)cc2)c1C(=O)O	53*	86*	47	12	22	42*
N#C/C(=C\c1cccnc1)c1nc2ccccc2[nH]1	75*	-3	13	nt	19	-2
O=C(c1ccc([N+](=O)[O-])s1)N1CCc2ccccc2C1	45*	-20	40	0	34	22
Cc1ccc2nc(N(CCCN(C)C)C(=O)c3ccc(S(=O)(=O)N4CCc5ccccc5C4)cc3)sc2c1	45*	14	36	5	38	29
Cc1cc(C)c(S(=O)(=O)N2CCC(C(=O)NCc3ccc(Cl)cc3Cl)CC2)c(C)c1	56*	13	30	127*	29	51*
Cc1nc([N+](=O)[O-])c(Sc2nc3ccccc3n2C)n1Cc1ccccc1	40*	20	37	1	33	42*
CCC(C)Sc1ccc([C@@H]2[C@@H]3C(=O)N(CC)C(=O)[C@@H]3[C@]3(C(=O)OC)CCCCN23)cc1 (stereo partly specified)	7	nt	14	3	21	nt
COc1ccc(OC)c(/C=C/C(=O)OCC(=O)NCc2cccs2)c1	41*	nt	22	nt	21	5
Cc1ccc2c(C)c(C(=O)NCCc3ccco3)oc2c1C	97*	-12	24	8	17	9
COc1ccc(CN2CCN(c3ncnc4scc(-c5ccc(F)cc5)c34)CC2)cc1	42*	-6	48	-4	35	45*
COC(=O)[C@]1(Cc2ccccc2)N[C@H](CN(C)S(=O)(=O)c2ccc(-c3ccccc3)cc2)[C@@H]2C(=O)N(C)C(=O)[C@@H]21	7	nt	4	-11	3	nt
CCOC(=O)N1CCC(N2Cc3cccc(C(=O)Nc4ccc(F)cc4)c3C2=O)CC1	42*	?	30	19	37	30
CCCCN=Cc1c(C)[nH]n(-c2ccccc2)c1=S	10	-9	11	18	-2	nt
CCN(CCNC(=O)C1CCCN(c2ncnc3c2nc2n3CCCCC2)C1)Cc1ccccc1 (stereo unspecified)	71*	5	1	2	2	1
Cc1ccc2nc(NC(=O)C3CCN(S(=O)(=O)c4cccc5nsnc45)CC3)sc2c1	30	31	-8	-17	10	nt
CCN1/C(=C/c2ccc3cc(C)ccc3[n+]2CC)Sc2cc(C)c(C)cc21	52*	nt	-4	101*	-10	79*
CCOC(=O)c1sc(N=NC2=C(O)CC(C)(C)CC2=O)c(C(=O)OCC)c1C	-67	0	-42	32	-21	nt
COc1ccc2oc(=Nc3ccccc3)c(-c3nc4ccccc4[nH]3)cc2c1	-27	7	-13	7	-12	nt
COc1ccc(N=Nc2nc(-c3ccccc3)c(-c3ccccc3)[nH]2)cc1	41*	20	34	-23	32	8
Cc1[nH]c2ccccc2c1C(=O)/C=C/c1ccccc1Cl	31	-15	19	8	-5	nt
CC(C)NC(=O)N(C)C[C@@H]1Oc2c(NC(=O)C3CCOCC3)cccc2C(=O)N([C@@H](C)CO)C[C@H]1C	97*	nt	-21	-14	-8	-10
SMILES	TIM10 inh	SKKanGAS inh	tim23-1 inh	PfHsp90 yeast 2	tim10-1 inh	TIM10 conf
Cc1ccc(C(=O)/C=C/Nc2ccccn2)cc1	43*	12	30	3	3	30
COC(=O)C(C)N(C(=O)c1cccc2ccccc12)c1c(C)cccc1C (stereo unspecified)	42*	3	44	-6	27	31*
COc1ccc(/C=C2\CCC(C3CCCC3)C2=O)cc1 (stereo unspecified)	1	3	8	20	10	nt
CCCCC(=O)NC(c1ccc(N(CC)CC)cc1)c1ccc2cccnc2c1O (stereo unspecified)	-71	44	44	72	-5	nt
CCOc1ccc(CCNC(=O)COC(=O)c2sccc2C)cc1OCC	4	-5	8	-25	17	nt
CCCn1c2c(c(O)c(C(=O)Nc3ncccc3C)c1=O)CCCC2	45*	-1	49	0	25	8
Cc1ccc(S(=O)(=O)N2CCC(C(=O)NNC(=O)c3ccccc3O)CC2)cc1C	6	0	9	-18	3	nt
COc1ccc2[nH]c(=O)c3c(c2c1)OC(C)(C)C=C3	2	-3	1	nt	17	nt
Cc1ccc(/C(O)=C/c2nc3ccccc3oc2=O)cc1	-5	4	-18	nt	-30	nt
Clc1ccc(-c2n[nH]c3c2CCCC3)cc1	41*	-6	42	-14	24	34*
Cc1cccc(-c2nc(=S)c3c(o2)CCCC3)c1	44*	-1	35	nt	24	33*
CC(C)CC(=O)NC(=S)Nc1cccc(NC(=O)c2ccccc2Cl)c1	45*	0	34	12	22	34*
CCn1c(-c2cc(-c3ccc(C)cc3)nc3ccccc23)n[nH]c1=S	42*	-10	49	-26	33	41*
CC(C)CNC(=O)c1c2c(nc3ccccc13)-c1ccccc1CC2	-1	-1	-7	nt	22	nt
COc1ccc(C)cc1NC(=O)CO/N=C(\N)CC(=O)NC1CCCCC1	4	nt	-1	-3	-3	nt
NNC(=S)Nc1c(F)cc(F)cc1Br	10	7	8	0	25	nt
Cc1ccc(C)c(OCCC(=O)N2CCN(S(=O)(=O)c3ccc([N+](=O)[O-])cc3)CC2)c1	53*	nt	7	-2	7	-8
CN1CCN(S(=O)(=O)c2ccc(Oc3cccc(C(F)(F)F)c3)nc2)CC1	-2	9	2	-15	-1	nt
CN(C)CCCN(C(=O)c1cc(-c2cccs2)nc2ccccc12)c1nc2ccc(F)cc2s1	49*	11	13	nt	32	32*
Cc1cc2ncn(/N=C/c3ccc([N+](=O)[O-])o3)c2cc1C	57*	-12	0	-130	40	56*
CN1CCN(c2nc(-c3ccc(Cl)cc3)nc3ccccc23)CC1	41*	4	46	-12	17	22
COc1ccc(-c2csc(NC(=O)CSCc3c(C)noc3C)n2)c(OC)c1	83*	29	18	2	11	-9
NC(=S)N/N=C/c1coc2ccc(O)cc2c1=O	4	2	-14	17	2	nt
Cc1cccc(C)c1NC(=O)CN1C(=O)NC(C)(C2CC2)C1=O (stereo unspecified)	8	nt	4	9	-10	nt
COc1cccc(/C=C2\SC(=O)N(CC(=O)NC3C=CS(=O)(=O)C3)C2=O)c1 (stereo unspecified)	-3	-5	5	-11	-9	nt
CC(SCc1ccccc1)C(=O)Nc1ccccc1F (stereo unspecified)	2	3	12	4	-7	nt

Screens from PubChem BioAssay.
